From ChEMBL document CHEMBL4513216, “Probing the Open Global Health Chemical Diversity Library for Multistage-Active Starting Points for Next-Generation Antimalarials” (ACS Infect Dis, 2020)
About 2,700 (4%) of roughly 68,000 compounds showed an effect of 50% or more. For the sample, strong results were picked, then their nearest neighbours and some compounds at random.

Each compound was assayed on Plasmodium berghei (assay: Screen against P. berghei liver stage (PbLuc), transformed with Luciferase, at 2uM). Conditions: tested at 2 uM.
Format: functional, HepG2

Row | SMILES | INHIBITION [%]
1 | COC(CNC(=O)c1ccoc1)c1cccc(Cl)c1 (stereo not drawn) | -0.15
2 | CCn1ccnc1CN1CCN(C(C)C)CC1C (stereo not drawn) | -49.57
3 | O=S(=O)(Cc1ccc(Br)cc1)NCCO | 17.51
4 | O=C(CN1CCC(C(=O)c2cc(F)ccc2F)CC1)NC1CCCC1 | -21.84
5 | CC(Cn1cc(Br)cn1)C(=O)Nc1ccc(C(N)=O)cc1 (stereo not drawn) | -34.79
6 | CCN(CC)C1COc2c(cc(Br)c(C)c2C)C1=O (stereo not drawn) | 24.56
7 | O=C(c1cscn1)N1CCC2(CN(Cc3ccoc3)C2)C1 | 46.87
8 | CCOc1nnc(CN2CCC(c3nc4ccccc4[nH]3)CC2)s1 | 28.42
9 | Cc1nc(O)c2nnn(C[C@H]3CCCN3C(=O)c3ccccc3F)c2n1 | 33.64
10 | Cc1ccc(CN2Cc3cnn(C)c3C(COCC3CC3)C2)o1 (stereo not drawn) | 47.63
11 | CN(Cc1ccsc1)C(=O)c1ccc(C2CCCO2)s1 (stereo not drawn) | -15.11
12 | O=C(Cc1cccs1)NCC1(O)CCSC1 (stereo not drawn) | -2.22
13 | Cc1cc(C)cc(OCCN2CCn3c(C)nnc3C2)c1 | 20.41
14 | Cc1cc(CN(C)C(=O)CN2CC3(CCNCC3)OC2=O)n(C)n1 | 24.12
15 | CC(Cn1cccn1)NCc1csc2c1CCCC2 (stereo not drawn) | 49.88
16 | CCN(Cc1ccoc1)C(=O)C1CN(C(=O)OC(C)(C)C)C1 | 52.03
17 | CC(C)c1noc(C(C)N2CCN(Cc3nnc(C4CC4)o3)CC2)n1 (stereo not drawn) | 58.52
18 | Cc1nsc(N2CCN(C(=O)Nc3ccc4[nH]ccc4c3)CC2)n1 | 57.75
19 | CCCc1nc(CNC2(c3nccs3)CCCC2)cs1 | 58.68
20 | CCCN1CCN(Cc2cccc(OCC(N)=O)c2)[C@H]2CS(=O)(=O)C[C@H]21 | 64.52
21 | c1cc(CN2CCC(Cc3noc(C4CC4)n3)CC2)c2c(c1)OCO2 | 71.06
22 | COc1ccc(-c2nc(C#N)c(N(C)C)o2)cc1S(=O)(=O)N(C)C | -36.29
23 | CCn1nc(C)c2ncnc(N3CCCC(C)C3)c21 (stereo not drawn) | 73.48
24 | CC(C)(C)N1CC(C(=O)NCc2noc(Cc3ccccc3)n2)CC1=O (stereo not drawn) | 50.63
25 | CCC[C@@H]1CN(C(=O)c2c(F)ccc(C)c2Cl)C[C@H]1C(=O)O | 2.3
26 | CN1CCC(c2nc3ccc(-c4ccccc4)cn3n2)CC1 | 54.56

Row | SMILES | INHIBITION [%]
27 | O=S(=O)(N1CCN(CC2CC2)CC1)N1CCCC1c1ccco1 (stereo not drawn) | -20.95
28 | CC(=O)N1CC(=O)N(c2cnn(C)c2)CC12CCN(CC1CC1)C2 (stereo not drawn) | -7.82
29 | CCOc1ccc2[nH]c(=O)c(CN3CCCC3c3ccccn3)cc2c1 (stereo not drawn) | -97.01
30 | COc1cccc(CN2CCCCCC2c2cccs2)c1O (stereo not drawn) | 4.47
31 | CCNC(=O)[C@@H]1CCCN1[C@@H](C(=O)NC)C1CC1 | 54.01
32 | CSCCC(NC(N)=O)C(=O)NCc1cnn(-c2ccccc2)c1 (stereo not drawn) | -12.03
33 | O=C1NC[C@@]2(C(=O)O)CN(Cc3cccc(Oc4ccccc4)c3)C[C@@H]12 | 24.55
34 | CC(C)N(C)Cc1nnc2n1CCCN(c1cnccn1)C2 | 20.01
35 | CC(c1ncc(-c2ccccc2)o1)N1CCN(C(=O)C(C)(C)C)CC1 (stereo not drawn) | -18.71
36 | CC(CNC(=O)CCCn1cncn1)N1CCc2ccccc2C1 (stereo not drawn) | -48.63
37 | Cc1ccsc1CN1CCC(n2cc(C(O)c3ccccc3)nn2)CC1 (stereo not drawn) | -6.04
38 | CN(CCO)CC1COCCN1C(=O)C1CCCCC1 (stereo not drawn) | -23.4
39 | COCC(=O)N1CC[C@]2(O)CCN(Cc3ccsc3)C[C@@H]2C1 | 19.49
40 | CO[C@H]1CO[C@@]2(CCCN(C(=O)N3CCCC3)C2)C1 | 28.13
41 | COC(=O)c1cc(OCC2CCC2)cc(C(=O)N[C@@H]2CCCNC2)c1 | -28.09
42 | CC(C)N(C)CC(=O)NCCc1nc(C(F)(F)F)cs1 | -18.28
43 | CCN1CC[C@@]2(C(=O)N3CCOCC3)CCN(S(=O)(=O)CC)CC[C@@H]12 | 46.32
44 | CCc1ccc(C(=O)Nc2cccc(CN3CCCC3C(N)=O)c2)cc1 (stereo not drawn) | 10.61
45 | O=C1OC2(CCN(CC3CCCO3)CC2)CN1CCc1ccccc1 (stereo not drawn) | -38.59
46 | Fc1cnc(N2CC3(CCN(Cc4ccsc4)C3)C2)nc1 | 34.48
47 | CC(c1ccccc1)N(C)CC(=O)NCCC#N (stereo not drawn) | 59.24
48 | COC(=O)c1ccc(S(=O)(=O)N(C)CC(N)=O)c(Cl)c1 | -3.54
49 | CCOC(=O)CCNC(=O)c1cc(Cl)cc2cccnc12 | -14.21
50 | O=C(Cc1ccccc1)N1CCC2(CC(=O)N(c3ccsc3)C2)C1 (stereo not drawn) | -54.51
51 | CC(C)c1nc2c(n1C)CCN(CC(=O)Nc1ccncc1)C2 | -14.17
52 | COc1cccc(NC(=O)NCc2cnn(C)c2)c1 | 7.33

Row | SMILES | INHIBITION [%]
53 | Cc1ccc(CN2CCCn3c(nc(Cn4ccnc4)cc3=O)C2)o1 | 33.97
54 | O=C(NCCn1ccc(-c2ccncc2)n1)c1ccc2c(c1)OCO2 | 6.33
55 | CNc1cc(C2CN(C(=O)c3cscn3)CCO2)nc(C)n1 (stereo not drawn) | 26.69
56 | O=C(Cn1ccc2ccc(Cl)cc21)NCc1ccc(C(=O)O)cc1 | 30.98
57 | Clc1cccc(N[C@H]2CCCN[C@H]2Cc2ccccc2)c1 | -34.37
58 | CC(C)CCN(C)Cn1ncc2cn(-c3ccccc3)nc2c1=O | 19.45
59 | O=C(NCCCc1nc(=O)[nH][nH]1)Nc1cccc(F)c1 | 52.85
60 | c1nc(N2CCCC(Cn3cncn3)C2)c2sccc2n1 (stereo not drawn) | 68.24
61 | O=C1CC(c2ccccc2)C2(CCN(C(=O)c3cnccn3)CC2)N1 (stereo not drawn) | 20.87
62 | CCc1ccc(-c2cc(C(F)(F)F)nc(N3CCC(N)CC3)n2)cc1 | 16.36
63 | O=C(c1ccco1)N1CCCC2(CN(Cc3ccsc3)CCO2)C1 (stereo not drawn) | -26.14
64 | Cc1ccc2c(c1)CN(C(=O)C1CCCCC1)C(CN(C)C)CO2 (stereo not drawn) | 38.1
65 | CCc1c(C)nc2cc(C3CCN(Cc4ccc(F)cc4)C3)nn2c1O (stereo not drawn) | 40.31
66 | CCc1ncc(CN2CCN(c3cc(NC4CC4)nc(N)n3)CC2)cn1 | -18.65
67 | CCc1oc(C(=O)NC(C)c2ncn[nH]2)cc1CN1CCCC1 (stereo not drawn) | 38.24
68 | CCCS(=O)(=O)NC(C)C(=O)NCc1ccc(N2CCN(C)CC2)nc1 (stereo not drawn) | -34.5
69 | CSCC(C)(O)CNS(=O)(=O)c1cccc(C)c1 (stereo not drawn) | 9.27
70 | Cc1ccccc1C(C(=O)N(C)CCc1cn[nH]c1)N(C)C (stereo not drawn) | -102.03
71 | CCN1CCNC(=O)C12CCN(S(=O)(=O)c1ccccc1)CC2 | -2
72 | CN1C(=O)CCC12CCN(S(=O)(=O)c1ccccc1)CC2 | 46.32
73 | COc1ccc(F)cc1S(=O)(=O)N1CCC(Oc2ccc(Cl)cn2)CC1 | 54.73
74 | Cc1cc(C)n(CC2(CNC(=O)C(c3ccccc3C)N(C)C)CC2)n1 (stereo not drawn) | -14.49
75 | CCN(CC)Cc1ccc(C(=O)N2CCN(CC(C)O)CC2)o1 (stereo not drawn) | 21.12
76 | O=C1NCC2(CCCN(Cc3cccnc3)C2)Oc2ccccc21 (stereo not drawn) | 24.06
77 | CCN(CC)C(=O)CNC(=O)N1CCC(c2ccc(OC)cc2)C1 (stereo not drawn) | 26.44
78 | CN(C)C(=O)COc1ccccc1CN1CCCC2(C1)CN(C)C(=O)O2 (stereo not drawn) | -38.26

Row | SMILES | INHIBITION [%]
79 | Cc1ccc2c(n1)N(C)CCN(Cc1ccco1)C2 | 29.89
80 | Cc1cc(C)cc(N(C)S(=O)(=O)c2cc(C(=O)O)cs2)c1 | -8.84
81 | N#Cc1cc2n(n1)CCN(C(=O)CCc1c[nH]c3ccccc13)C2 | 76.29
82 | CCN(C(=O)NCCc1ccccc1Cl)C(C)CS(C)(=O)=O (stereo not drawn) | 34.46
83 | CCN(Cc1cnn(C)c1)C[C@H]1CC[C@@H](Cc2ccc(C)nc2)O1 | 55.84
84 | O=c1ccc2c(n1CC1CC1)CCC(NCc1cccs1)C2 (stereo not drawn) | -26.76
85 | Cn1cc(C[C@H]2[C@@H](OCC3CC3)CCN2C(=O)c2ccc[nH]2)cn1 | -1.33
86 | CCSc1ncc(-c2nccn2CCN(C)C)cn1 | 59.03
87 | CSc1ccc(C(=O)C2CCCN(C(=O)Cn3cnnn3)C2)cc1 (stereo not drawn) | 41.68
88 | COCCN(C)C(=O)c1nc2c(s1)CCCN2C | 32.04
89 | CCN(CC1CCCN(CCc2cccc(OC)c2)C1)C(=O)CN(C)C (stereo not drawn) | -85.72
90 | CN(CC(=O)Nc1cccnc1)CC1CCCN1c1cccnn1 (stereo not drawn) | 45.48
91 | CC(Cn1cccn1)NCc1csc(Cc2ccccc2)n1 (stereo not drawn) | -44.51
92 | Cc1nnc(N2CCCC(CS(N)(=O)=O)C2)c(C#N)c1C (stereo not drawn) | 57.79
93 | COCCC(=O)N1CCC2(COCc3cnc(-c4cccnc4)nc32)C1 (stereo not drawn) | -20.41
94 | CNc1oc(-c2cc(S(=O)(=O)N3CCCCCC3)c(C)o2)nc1C#N | 5.96
95 | Cc1cc(N2CCCC2c2nnc3n2CCCCC3)nc(N)n1 (stereo not drawn) | 38.89
96 | Cc1cc(CC(=O)N(C)Cc2cccc(OC(C)C)c2)n[nH]1 | -75.84
97 | O=C([C@@H]1CCO[C@@H]2CCN(CC3CCOCC3)C[C@H]21)N1CCCO1 | -3.19
98 | COc1cccc(-n2nnc(C(=O)N3CCN(C)CC3C)c2C)c1 (stereo not drawn) | 89.42
99 | O=C(NCCn1ccc(-c2ccncc2)n1)C1CC1 | -19.3
100 | Cc1ccccc1S(=O)(=O)NC(=O)C1(c2ccccc2)CCC1 | 28.54
101 | C=C(C)CN1CCN(Cc2nccn2C)C(C)C1 (stereo not drawn) | 36.95
102 | Cc1ccc(OCCC(=O)N2CCC(c3nncn3C)CC2)c(C)c1 | 7.74
103 | CCc1cnc(N2CCc3ncnc(N4CCN(C)CC4)c3CC2)nc1 | -64.85
